PubChem BioAssay AID1159580 (chemical genetic matrix, 2015)
Out of some 5,500 compounds screened, about 2,000 (36%) were called active. About 18% were inconclusive and are not listed. Cut-off read from the data, not from the text of the source: active = normalized growth mostly below about 0.91 (no sharp cut-off); inconclusive = no clear call, values can overlap the other calls; inactive = mostly above about 0.92. The list shows a part of the results.

Experiment: chemical genetic growth profiling, strain panel (AID 1159580);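 note: tested at 20 µM; growth read once vehicle control cultures reached saturation at 30 °C; 1 = growth at the plate median or of vehicle wells; lower values mean less growth of the strain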
Details: growth OD
[1] = S. cerevisiae deletion strains, locus YJR075W, strain HOC1, active compounds read low
[2] = S. cerevisiae deletion strains, locus YMR307W, strain GAS1, active compounds read low
[3] = S. cerevisiae deletion strains, locus YNL153C, strain GIM3, active compounds read low

Measured: normalized growth

CN1CCC(c2c[nH]c3ccc(O)cc23)CC1
inactive: S. cerevisiae deletion strains, locus YAL040C, strain CLN3, active compounds read low 0.986 | S. cerevisiae deletion strains, locus YCL061C, strain MRC1 (second series), active compounds read low 1.01 | S. cerevisiae deletion strains, locus YDR150W, strain NUM1, active compounds read low 1.01 | S. cerevisiae deletion strains, locus YDR363W, strain ESC2, active compounds read low 1 | S. cerevisiae deletion strains, locus YER002W, strain NOP16, active compounds read low 0.987 | [1] 1.01 | [2] 0.988 | [3] 0.948 | S. cerevisiae deletion strains, locus YNL175C, strain NOP13, active compounds read low 1.01 | S. cerevisiae deletion strains, locus YNL197C, strain WHI3, active compounds read low 0.999 | S. cerevisiae deletion strains, locus YNL224C, strain SQS1, active compounds read low 1.02 | S. cerevisiae deletion strains, locus YOR083W, strain WHI5 (second series), active compounds read low 1.04 | S. cerevisiae deletion strains, locus YPL055C, strain LGE1, active compounds read low 0.996

CSCCC(NC=O)C(=O)NC(C)C(=O)O (stereo not drawn)
inactive: S. cerevisiae deletion strains, locus YBR021W, strain FUR4, active compounds read low 0.982 | S. cerevisiae deletion strains, locus YBR229C, strain ROT2, active compounds read low 0.989 | S. cerevisiae deletion strains, locus YCL029C, strain bik1, active compounds read low 0.983 | S. cerevisiae deletion strains, locus YDL035C, strain GPR1, active compounds read low 1.01 | S. cerevisiae deletion strains, locus YDL074C, strain BRE1, active compounds read low 1.02 | S. cerevisiae deletion strains, locus YDL101C, strain DUN1, active compounds read low 0.998 | S. cerevisiae deletion strains, locus YDL134C, strain PPH21, active compounds read low 0.989 | S. cerevisiae deletion strains, locus YDL185W, strain tfp1, active compounds read low 0.977 | S. cerevisiae deletion strains, locus YDL192W, strain arf1, active compounds read low 0.972 | S. cerevisiae deletion strains, locus YDR101C, strain arx1, active compounds read low 0.983 | S. cerevisiae deletion strains, locus YDR162C, strain NBP2, active compounds read low 0.997 | S. cerevisiae deletion strains, locus YDR318W, strain mcm21, active compounds read low 0.988 | S. cerevisiae deletion strains, locus YDR388W, active compounds read low 0.985 | S. cerevisiae deletion strains, locus YDR502C, strain sam2, active compounds read low 0.992 | S. cerevisiae deletion strains, locus YEL061C, strain CIN8, active compounds read low 0.995 | S. cerevisiae deletion strains, locus YER110C, active compounds read low 0.976 | S. cerevisiae deletion strains, locus YER155C, strain BEM2, active compounds read low 0.993 | S. cerevisiae deletion strains, locus YER167W, strain BCK2, active compounds read low 0.988 | S. cerevisiae deletion strains, locus YGL078C, strain dbp3, active compounds read low 0.978 | S. cerevisiae deletion strains, locus YGL086W, strain mad1, active compounds read low 0.996 | S. cerevisiae deletion strains, locus YGL248W, strain PDE1, active compounds read low 1.01 | S. cerevisiae deletion strains, locus YGR078C, strain PAC10, active compounds read low 1.03 | S. cerevisiae deletion strains, locus YGR135W, strain pre9, active compounds read low 0.984 | S. cerevisiae deletion strains, locus YGR229C, strain SMI1, active compounds read low 0.995 | S. cerevisiae deletion strains, locus YGR252W, strain gcn5, active compounds read low 0.972 | S. cerevisiae deletion strains, locus YHR030C, strain SLT2, active compounds read low 0.989 | S. cerevisiae deletion strains, locus YHR079C, strain IRE1 (second series), active compounds read low 0.988 | S. cerevisiae deletion strains, locus YHR094C, strain hxt1, active compounds read low 0.978 | S. cerevisiae deletion strains, locus YHR129C, strain ARP1, active compounds read low 0.996 | S. cerevisiae deletion strains, locus YHR200W, strain rpn10, active compounds read low 0.987 | S. cerevisiae deletion strains, locus YIL066C, strain RNR3, active compounds read low 1 | S. cerevisiae deletion strains, locus YIL073C, strain SPO22, active compounds read low 0.943 | S. cerevisiae deletion strains, locus YIL125W, strain kgd1, active compounds read low 0.987 | S. cerevisiae deletion strains, locus YIR030C, strain dcg1, active compounds read low 0.983 | S. cerevisiae deletion strains, locus YJL095W, strain BCK1, active compounds read low 1.04 | S. cerevisiae deletion strains, locus YJL134W, strain LCB3, active compounds read low 0.991 | S. cerevisiae deletion strains, locus YJL168C, strain set2, active compounds read low 0.985 | S. cerevisiae deletion strains, locus YJL187C, strain SWE1 (second series), active compounds read low 1.01 | S. cerevisiae deletion strains, locus YJR043C, strain POL32, active compounds read low 1.02 | [1] 1.01 | S. cerevisiae deletion strains, locus YKL009W, strain mrt4, active compounds read low 0.974 | S. cerevisiae deletion strains, locus YKL068W, active compounds read low 0.986 | S. cerevisiae deletion strains, locus YKL085W, strain MDH1 (second series), active compounds read low 1.01 | S. cerevisiae deletion strains, locus YKL085W, strain MDH1, active compounds read low 1.01 | S. cerevisiae deletion strains, locus YKL190W, strain CNB1, active compounds read low 1 | S. cerevisiae deletion strains, locus YKR001C, strain vps1, active compounds read low 0.988 | S. cerevisiae deletion strains, locus YLR039C, strain RIC1, active compounds read low 1.01 | S. cerevisiae deletion strains, locus YLR058C, strain SHM2, active compounds read low 0.996 | S. cerevisiae deletion strains, locus YLR102C, strain apc9, active compounds read low 0.98 | S. cerevisiae deletion strains, locus YLR262C, strain YPT6, active compounds read low 1.04 | S. cerevisiae deletion strains, locus YLR268W, strain sec22, active compounds read low 0.987 | S. cerevisiae deletion strains, locus YLR330W, strain CHS5, active compounds read low 0.99 | S. cerevisiae deletion strains, locus YLR342W, strain FKS1 (second series), active compounds read low 0.987 | S. cerevisiae deletion strains, locus YLR371W, strain rom2, active compounds read low 0.972 | S. cerevisiae deletion strains, locus YLR418C, strain cdc73, active compounds read low 0.994 | S. cerevisiae deletion strains, locus YML016C, strain PPZ1, active compounds read low 0.993 | S. cerevisiae deletion strains, locus YML032C, strain rad52, active compounds read low 0.987 | S. cerevisiae deletion strains, locus YML124C, strain tub3, active compounds read low 0.981 | S. cerevisiae deletion strains, locus YMR078C, strain ctf18, active compounds read low 0.984 | S. cerevisiae deletion strains, locus YMR223W, strain ubp8, active compounds read low 0.986 | S. cerevisiae deletion strains, locus YMR263W, strain SAP30, active compounds read low 1.01 | [2] 0.872 | S. cerevisiae deletion strains, locus YNL067W, strain RPL9B, active compounds read low 1.03 | [3] 1.04 | S. cerevisiae deletion strains, locus YNL233W, strain BNI4, active compounds read low 1.01 | S. cerevisiae deletion strains, locus YNL250W, strain rad50, active compounds read low 0.983 | S. cerevisiae deletion strains, locus YNL271C, strain bni1, active compounds read low 0.968 | S. cerevisiae deletion strains, locus YNL298W, strain CLA4, active compounds read low 0.99 | S. cerevisiae deletion strains, locus YNL307C, strain MCK1, active compounds read low 0.989 | S. cerevisiae deletion strains, locus YNR052C, strain pop2, active compounds read low 0.983 | S. cerevisiae deletion strains, locus YOL006C, strain TOP1, active compounds read low 1.05 | S. cerevisiae deletion strains, locus YOL012C, strain htz1 1.02 | S. cerevisiae deletion strains, locus YOL147C, strain pex11, active compounds read low 0.983 | S. cerevisiae deletion strains, locus YOR061W, strain CKA2, active compounds read low 0.993 | S. cerevisiae deletion strains, locus YOR069W, strain VPS5, active compounds read low 0.983 | S. cerevisiae deletion strains, locus YOR136W, strain idh2, active compounds read low 0.995 | S. cerevisiae deletion strains, locus YOR144C, strain elg1, active compounds read low 0.984 | S. cerevisiae deletion strains, locus YOR184W, strain ser1, active compounds read low 0.995 | S. cerevisiae deletion strains, locus YOR316C, strain cot1, active compounds read low 0.972 | S. cerevisiae deletion strains, locus YPR119W, strain clb2, active compounds read low 0.991 | S. cerevisiae deletion strains, locus YPR141C, strain kar3, active compounds read low 0.978 | S. cerevisiae deletion strains, locus YPR163C, strain tif3, active compounds read low 0.988 | S. cerevisiae deletion strains, locus YPR167C, strain met16, active compounds read low 0.978 | S. cerevisiae deletion strains, strain wtn01, active compounds read low 0.992 | S. cerevisiae strains, strain wild type, active compounds read low 0.996
